Source: PubChem (NMMLSC)
MEKK2wt PB1 HTS – raises or lowers MEK5 binding to wildtype human MEKK2 PB1 domain. bead flow cytometry, Alexa488-MEK5 binding to MEKK2 WT; actives lie on both sides. AID 1531. binding response (% of control), % at 10 µM. actives 1.1% (n = 290,000). Q9Y2U5; in the data active = binding response below about 67% or above about 130%
MEKK2mut PB1 HTS – signal of MEK5 binding to mutant human MEKK2 PB1 domain. bead flow cytometry, Alexa488-MEK5 binding to MEKK2 mutant. percent response, % at 10 µM. actives 0.35% (n = 290,000); in the data active = percent response above about 24%, passing the limit was not always enough
GRK2 inh – blocks RNA aptamer binding to human GRK2 | bead flow cytometry, FAM-aptamer displacement from GRK2 | actives 0.59% (n = 330,000) | inhibition of aptamer binding, % at 10 µM | AID 488847 | P25098;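 active = inhibition of aptamer binding above 40%, roughly 3 SD of noise, on plates passing a quality check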;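 also: median bead fluorescence of bound FAM aptamer so fluorescent compounds give negative values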
MEKK3 PB1 HTS – raises or lowers MEK5 binding to the human MEKK3 PB1 domain. actives 1.4% (n = 290,000). bead-based flow cytometry, Alexa488-MEK5 binding to MEKK3; actives lie on both sides; 0 = blocked by unlabeled MEK5, 100 = vehicle. binding response (% of control), % at 10 µM;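 active = binding response more than 3 SD above or below the average of its plate-row segment, actives on both sides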;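 also: Alexa488 bead fluorescence after subtracting the streptavidin-only scavenger bead signal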
A number is an active result; n = inactive; x = not tested or not shown; [ ] = dose if it differs, or a comment. In the library only some 2.5% were active in any assay of this set; here they are far more common.

SMILES	MEKK2wt PB1 HTS	MEKK2mut PB1 HTS	GRK2 inh	MEKK3 PB1 HTS
Cc1nc2ccccc2nc1Nc1cccc(Cl)c1	n	n	n	n
O=C(c1ccco1)N1CCN(C(=O)c2ccccc2OCc2ccccc2)CC1	x	x	n	x
CSCC[C@H](NC(=O)c1cccc(S(=O)(=O)N2CCCCC2)c1)c1nc2ccccc2[nH]1	x	x	n	x
Cc1nn(C(C)C(=O)NCCCN2CCCCCC2)c(=O)c2cc3sccc3n12 (stereo not drawn)	144	n	n	n
COC(=O)c1ccccc1NC(=O)C/C(C)=N/NC(=O)Cc1ccc(Cl)cc1	12[inhibitor]	n	n	6.0[inhibitor]
O=C1c2ccccc2-c2onc3c(N4CCN(CCO)CC4)cc(N4CCN(C(=O)c5ccco5)CC4)c1c23	n	n	n	81[inhibitor]
COc1ccccc1NS(=O)(=O)c1cccc(NC(=O)Nc2ccc(Cl)cc2)c1	147	n	n	n
C=CCOc1ccc(C[C@H](N)C(=O)NC[C@H]2O[C@@H](n3cnc4c(N)ncnc43)[C@H](O)[C@@H]2O)cc1	x	x	43	x
O=C(N/N=C/c1cccc(F)c1)c1cc(-c2ccco2)nc2ccccc12	n	n	43	n
CC1=CC(=O)c2c(O)ccc(O)c2C1=O	n	n	46	n
CC[C@]12c3[nH]c4cc(CCC(=O)N(C)C)ccc4c3CCN1C(=O)[C@@H](CC(=O)NCCC1=CCCCC1)C[C@@H]2C(=O)N1CCN(C(=O)c2ccco2)CC1	x	x	43	x
Cc1ccccc1-c1nc(CN2CCC(C(=O)NCCCN3CCCC3)CC2)c(C)o1	198	51	n	n
CCCN(CCC)c1ccc(/C=C/c2ccc3cc(OCC)ccc3n2)cc1	x	51	n	n
Cc1cc(=O)n2c3ccccc3n(CC(O)CN3CCC(C)CC3)c2c1C#N (stereo not drawn)	n	n	x	135
O=c1c2cccnc2[nH]c(=S)n1CCC1=CCCCC1	n	n	70	n
CN(C(=O)c1cccc(C(F)(F)F)c1)C1CCCc2ccccc21 (stereo not drawn)	0.0[inhibitor]	n	n	1.0[inhibitor]
COc1cc(/C=C/c2cc[n+](C)cc2)ccc1OCC(=O)Nc1ccc(Cl)c(Cl)c1	237	75	n	n
Cc1ccc(S(=O)(=O)Nn2c(O)c(C=C3N=c4ccccc4=N3)sc2=S)cc1	n	n	n	n
Cc1cc2cc(CNC(=S)NCc3ccccc3)ccc2n1C	n	n	n	n
NS(=O)(=O)c1ccc(NC(=O)CSc2nc(Nc3ccccc3)nc(N3CCOCC3)n2)cc1	n	n	n	n
COc1ccc(/C=N/NC(=O)Cn2cnc3c2c(=O)n(C)c(=O)n3C)cc1	n	n	n	n
Cc1cc(C)nc(NN2C(=O)/C(=C/c3ccc(O)cc3)SC2=S)n1	n	n	84	n
O=[N+]([O-])c1ccc(Cl)cc1N1CCOCC1	n	n	n	n
C/C(=N\NS(=O)(=O)c1ccccc1)c1cccc(NC(=O)c2cccc(Cl)c2)c1	n	n	60	n
COc1ccc(NC(=O)CSc2ncccc2C(=O)OC(C)C)cc1OC	n	n	n	n
SMILES	MEKK2wt PB1 HTS	MEKK2mut PB1 HTS	GRK2 inh	MEKK3 PB1 HTS
O=C(O)C1Nc2c(Cl)cc(Cl)cc2C2C=CCC12 (stereo not drawn)	n	n	72	n
CCOC(=O)CC1CCCCN1C(=O)CCCn1nnnc1CN1CCC(C)CC1 (stereo not drawn)	n	n	n	n
COc1ccccc1NC(=O)c1c(Nc2ccccc2C)sc(C(=O)Nc2cccc(Cl)c2)c1N	-3.0	n	n	n
COc1cc(/C=N/NC(=O)c2sc(N)c(C#N)c2C)ccc1O	n	n	n	n
CC(=O)NNC(=O)c1sc(=S)n(C)c1C	-5.0	n	n	n
COc1cc(C(=O)Nc2ccc3c(c2)CCN3C(C)=O)cc(OC)c1OC	173	n	n	n
O=S(=O)(c1ccc(-c2csc(Nc3ccc(Br)cc3)n2)cc1)N1CCCC1	-4.0	n	n	n
CCOc1ccc(N(CC(=O)Nc2ccc(C)c(C)c2)S(=O)(=O)c2c(C)noc2C)cc1	134	n	n	n
CCOc1ccc(N(CC(=O)NCCc2ccccc2)S(=O)(=O)c2ccccc2)cc1	n	n	n	n
O=C(O)c1ccccc1C(=O)NC1CCCc2ccccc21 (stereo not drawn)	n	n	n	n
O=C(O)C1Nc2ccc(Br)cc2C2C=CCC12 (stereo not drawn)	n	n	77	n
